The compounds below were run against Neurogenic locus notch homolog protein 3 (Homo sapiens) (UniProt Q9UM47) (assay: NOTCH3 binders on small-molecule microarray, primary screen, biochemical, 635/667 nm fluorescence (AID 1096)). Conditions: NOTCH3 binding, 635 nm fluorescence, higher = more signal.
Chain of Neurogenic locus notch homolog protein 3 (Homo sapiens) (Q9UM47 whole entry, looked up): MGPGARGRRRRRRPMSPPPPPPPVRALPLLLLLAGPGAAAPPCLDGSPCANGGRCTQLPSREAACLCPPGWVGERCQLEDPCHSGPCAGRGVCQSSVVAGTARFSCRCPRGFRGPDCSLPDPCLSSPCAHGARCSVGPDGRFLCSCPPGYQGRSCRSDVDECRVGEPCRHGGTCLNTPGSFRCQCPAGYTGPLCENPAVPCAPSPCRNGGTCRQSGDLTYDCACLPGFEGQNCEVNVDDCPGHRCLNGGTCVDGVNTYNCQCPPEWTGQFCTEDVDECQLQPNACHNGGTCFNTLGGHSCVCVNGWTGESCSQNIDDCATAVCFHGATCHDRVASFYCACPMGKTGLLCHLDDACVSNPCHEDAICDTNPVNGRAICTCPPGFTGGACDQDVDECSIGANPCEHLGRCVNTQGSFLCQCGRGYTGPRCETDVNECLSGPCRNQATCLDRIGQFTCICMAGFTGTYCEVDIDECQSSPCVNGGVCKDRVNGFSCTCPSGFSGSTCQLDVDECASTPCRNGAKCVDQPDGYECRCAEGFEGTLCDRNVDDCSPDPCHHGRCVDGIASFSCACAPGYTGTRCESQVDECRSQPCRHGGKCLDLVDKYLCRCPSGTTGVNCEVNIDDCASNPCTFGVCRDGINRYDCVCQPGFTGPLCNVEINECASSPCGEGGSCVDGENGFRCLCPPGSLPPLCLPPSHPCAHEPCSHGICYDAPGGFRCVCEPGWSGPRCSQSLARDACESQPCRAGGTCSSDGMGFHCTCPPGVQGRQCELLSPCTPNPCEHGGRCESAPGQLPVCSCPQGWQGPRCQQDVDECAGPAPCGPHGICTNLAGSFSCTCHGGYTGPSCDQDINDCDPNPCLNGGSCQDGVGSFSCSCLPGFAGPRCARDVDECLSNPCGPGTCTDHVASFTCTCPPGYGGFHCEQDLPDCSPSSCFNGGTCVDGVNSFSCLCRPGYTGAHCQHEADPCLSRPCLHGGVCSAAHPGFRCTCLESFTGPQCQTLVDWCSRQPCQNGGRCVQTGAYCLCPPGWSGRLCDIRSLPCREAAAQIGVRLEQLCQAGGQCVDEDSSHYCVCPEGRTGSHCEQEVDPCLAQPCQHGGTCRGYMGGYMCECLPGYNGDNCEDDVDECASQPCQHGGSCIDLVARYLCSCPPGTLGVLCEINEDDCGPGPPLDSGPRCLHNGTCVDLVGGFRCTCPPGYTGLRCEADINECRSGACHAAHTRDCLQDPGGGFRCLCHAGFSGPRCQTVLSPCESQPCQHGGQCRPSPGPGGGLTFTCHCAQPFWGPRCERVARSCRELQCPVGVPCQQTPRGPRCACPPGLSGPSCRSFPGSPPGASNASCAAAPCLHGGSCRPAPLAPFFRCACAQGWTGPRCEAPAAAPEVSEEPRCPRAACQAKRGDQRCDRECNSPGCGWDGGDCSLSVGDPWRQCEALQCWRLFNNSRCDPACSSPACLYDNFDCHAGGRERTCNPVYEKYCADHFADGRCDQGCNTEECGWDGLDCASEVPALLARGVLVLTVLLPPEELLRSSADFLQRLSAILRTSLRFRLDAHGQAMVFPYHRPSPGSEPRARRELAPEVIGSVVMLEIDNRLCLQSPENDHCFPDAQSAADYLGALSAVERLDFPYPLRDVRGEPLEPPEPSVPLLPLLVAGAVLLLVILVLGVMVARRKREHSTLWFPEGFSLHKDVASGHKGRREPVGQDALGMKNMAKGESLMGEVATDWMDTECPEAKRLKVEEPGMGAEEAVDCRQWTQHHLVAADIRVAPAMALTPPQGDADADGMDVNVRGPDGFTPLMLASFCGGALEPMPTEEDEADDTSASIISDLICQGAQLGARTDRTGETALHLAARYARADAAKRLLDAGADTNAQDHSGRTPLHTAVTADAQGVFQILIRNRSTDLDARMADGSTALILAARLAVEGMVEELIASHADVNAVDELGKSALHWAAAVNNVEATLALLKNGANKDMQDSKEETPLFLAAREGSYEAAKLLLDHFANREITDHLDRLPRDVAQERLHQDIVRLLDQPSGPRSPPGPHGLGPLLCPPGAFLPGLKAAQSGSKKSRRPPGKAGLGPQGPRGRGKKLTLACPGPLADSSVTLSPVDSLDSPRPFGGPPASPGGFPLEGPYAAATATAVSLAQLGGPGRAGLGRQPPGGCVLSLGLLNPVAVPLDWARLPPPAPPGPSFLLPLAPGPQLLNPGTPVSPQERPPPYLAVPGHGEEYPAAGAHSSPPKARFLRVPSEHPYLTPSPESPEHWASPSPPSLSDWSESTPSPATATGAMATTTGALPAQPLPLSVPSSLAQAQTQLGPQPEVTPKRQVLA
COc1ccc(NC(=O)O[C@H]2[C@H](OC(=O)c3cc4ccccc4[nH]3)[C@@H](OC(=O)c3cc4ccccc4[nH]3)[C@@H](OC)O[C@@H]2CO)cc1 gave a composite z-score of 0.475. For C=C(CCCC)C(=O)CC[C@H](OC(=O)c1cccnc1)c1ccc(OCCO)cc1, the composite z-score was -0.364. Work on C=CCN1C(=O)[C@]2(Cc3ccccc3)N=C(c3ccc(OCCCO)cc3)O[C@@H]2c2ccccc21 yielded a composite z-score of 1.15. CC(=O)NCCCC[C@@H]1NC(=O)[C@H]2C[C@@H](C(=O)NCCCCCNC(=O)CS)[C@@H](c3ccc(O)cc3)N2C1=O showed a composite z-score of -0.527. C=CCC(OC(C)=O)[C@@H]1[C@@H](N(Cc2cc3ccccc3o2)C(=O)Cc2ccc(OC)cc2)c2cc(OCCCO)ccc2N1C(=O)c1ccc2ccccc2c1 (some centres undefined) gave a composite z-score of -0.379. In the case of CC(c1ccccc1)C(O)C1C=CC2C(=O)N(c3ccccc3)C(=O)C2N1Nc1ccccc1 (centres undefined), the composite z-score is reported as 1.05. Work on COc1ccc([C@H]2C[C@H]3C(Br)=C[C@@]2(CO)C(=O)[C@]32CO2)cc1 yielded a composite z-score of -0.534. Compound COCCOC(=O)N1C(=O)[C@@]2(c3cc(C#CCCO)ccc31)[C@H](c1ccc(OCCO)cc1)N1[C@H](c3ccccc3)[C@H](c3ccccc3)OC(=O)[C@H]1[C@@H]2C(N)=O has a composite z-score of 1.08. In the case of CCCCN1CC=CC23O[C@@H]4/C=C\CCCOC(=O)C4[C@H]2C(=O)N(CCCCCO)[C@@H]3C1=O (some centres undefined), the composite z-score is reported as -1.02. Work on NCCCCCCNC(=O)[C@H]1C[C@H]2C(=O)N[C@@H](Cc3ccccc3)C(=O)N2[C@H]1c1cccc(OCCO)c1 yielded a composite z-score of 0.347. With COc1ccc([Si](C)(C)[C@@H]2[C@@H](CCn3cc(CCO)nn3)O[C@]3(C(=O)N(Cc4cccc(N5C(=O)c6cccc7cccc5c67)c4)c4ccccc43)[C@H]2C)cc1 the composite z-score was 0.903. Work on CC(=O)Nc1cc(Br)ccc1C(=O)NCc1ccccc1 yielded a composite z-score of 0.199. With CCCCCN1CC=CC23O[C@@H]4C=CCOC(=O)[C@@H]4[C@H]2C(=O)N(C(C)CO)[C@@H]3C1=O (some centres undefined) the composite z-score was -0.553. Compound CCOC(=O)C1=C[C@@H](C(C)C)N(S(=O)(=O)c2ccc(C)cc2)[C@H]1c1ccccc1F has a composite z-score of 1.06. In the case of CS(=O)(=O)CCOC(=O)C1=CC(CCCO)=CC(C2CC2)N(Cc2cc3c(cc2Br)OCO3)C=C1C(=O)OCCS(C)(=O)=O (centres undefined), the composite z-score is reported as 0.533. Compound Cc1c(NC(=O)/C(C#N)=C/c2cccc([N+](=O)[O-])c2)c(=O)n(-c2ccccc2)n1C has a composite z-score of 1.07. Compound C=CCN1Cc2ccccc2[C@@H]2OC(c3ccc(OCCCO)cc3)=N[C@]2(CCS(=O)(=O)c2ccccc2)C1=O has a composite z-score of 1.01. Work on C=CCNC(=O)[C@@H]1[C@H]2C(=O)O[C@H](c3ccccc3)[C@H](c3ccccc3)N2[C@H](c2ccc(OCCO)cc2)[C@@]12C(=O)N(C(=O)OCCOC)c1ccc(C#CCC(C(=O)OC)C(=O)OC)cc12 yielded a composite z-score of 1.03. Compound CN1C(=O)C2C=CC(C(O)C=Cc3ccc([N+](=O)[O-])cc3)N(Nc3ccccc3)C2C1=O (centres undefined) has a composite z-score of 1.12. COCCOC(=O)N1C(=O)[C@@]2(c3cc(C#CC4=CCCCC4)ccc31)[C@H](c1ccc(OCCO)cc1)N1[C@H](c3ccccc3)[C@H](c3ccccc3)OC(=O)[C@H]1[C@@H]2C(=O)N1CCc2cc(OC)c(OC)cc2C1 was tested, and the composite z-score was 1.06. Compound CC(C)CN1C(=O)[C@@]2(c3ccc([N+](=O)[O-])cc3)CC(=O)N(C3CCCCC3)[C@@H]2c2ccc(CO)cc21 has a composite z-score of -0.626. C#CCN1[C@H](/C=C/C2CC2)[C@H](Cc2ccccc2)OC(=O)[C@@H]1Cc1ccccc1 gave a composite z-score of 0.0922. Work on COc1ccccc1CN1C(=O)c2ccccc2[C@@]2(Cc3ccccc3N(CCCN(C)C)C2=O)[C@@H]1c1ccc(CO)cc1 yielded a composite z-score of 0.0593. In the case of COC(=O)[C@@]1(CCC(=O)OC(C)(C)C)N=C(c2ccc(OCCCO)cc2)O[C@H]1c1ccccc1, the composite z-score is reported as 0.194. In the case of O=C(O)[C@@]1(CCS(=O)(=O)c2ccccc2)N=C(c2ccc(OCCCO)cc2)O[C@H]1c1ccccc1, the composite z-score is reported as -0.0296. C=CCN(Cc1ccccc1)C(=O)C(c1cccs1)N(C(=O)/C=C\C(=O)O)c1ccc(CCOCCO)cc1 (centres undefined) was tested, and the composite z-score was -1.36. CC(C)NC(=O)[C@@H]1c2ccccc2C(=O)N(C(C)C)[C@H]1c1ccc(CO)cc1 showed a composite z-score of -0.715. C=CCC(OC(C)=O)[C@@H]1[C@@H](N(Cc2ccc(-c3cccc(C(F)(F)F)c3)o2)C(=O)c2cccc3ccccc23)c2cc(OCCCO)ccc2N1C(=O)Cc1ccc2ccccc2c1 (some centres undefined) gave a composite z-score of 0.0384. In the case of COc1ccc([Si](C)(C)[C@@H]2[C@@H](CCn3cc([C@H](O)c4ccccc4)nn3)O[C@]3(C(=O)N(Cc4cccc(N5CCC5=O)c4)c4ccccc43)[C@H]2C)cc1, the composite z-score is reported as -0.468.

From PubChem BioAssay
